Measurements as given in PubChem BioAssay AID1159580 (chemical genetic matrix, 2015).
Where “and” joins values, the source holds several entries; their conditions need not be identical. Identical values can stand only once. The campaign covered roughly 5,500 compounds. About 2,000 (36%) were called active. Not shown: some 18% with an inconclusive outcome. Rule as the data show it: active = normalized growth mostly below about 0.91 (no sharp cut-off); inconclusive = no clear call, values can overlap the other calls; inactive = mostly above about 0.92. The list shows a part of the results.

Experiment: chemical genetic growth profiling, strain panel (AID 1159580);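 also: tested at 20 µM; growth read once vehicle control cultures reached saturation at 30 °C; 1 = growth at the plate median or of vehicle wells; lower values mean less growth of the strain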
Conditions: S. cerevisiae deletion strains, growth OD

Measured: normalized growth

C[C@@H]1C(=O)OC2[C@H](O)C34[C@@H]5OC(=O)[C@@]3(O[C@@H]3OC(=O)[C@H](O)[C@@]34[C@H](C(C)(C)C)[C@H]5O)[C@]21O (stereo partly drawn)
inactive: locus YAL013W, strain DEP1, stronger effect = lower value 0.998 | locus YAL021C, strain ccr4, stronger effect = lower value 0.952 | locus YAL026C, strain drs2, stronger effect = lower value 0.978 | locus YAL030W, strain snc1, stronger effect = lower value 0.973 | locus YBL061C, strain skt5, stronger effect = lower value 0.975 | locus YBR009C, strain hhf1, stronger effect = lower value 0.959 | locus YBR021W, strain FUR4, stronger effect = lower value 0.983 | locus YBR023C, strain chs3, stronger effect = lower value 0.986 | locus YBR171W, strain sec66, stronger effect = lower value 0.974 | locus YBR229C, strain ROT2, stronger effect = lower value 1 | locus YBR231C, strain swc5, stronger effect = lower value 0.976 | locus YBR279W, strain paf1, stronger effect = lower value 0.98 | locus YCL011C, strain gbp2, stronger effect = lower value 0.972 | locus YCL016C, strain dcc1, stronger effect = lower value 0.975 | locus YCL029C, strain bik1, stronger effect = lower value 1.02 | locus YCL061C, strain MRC1, stronger effect = lower value 0.96 | locus YCL069W, strain vba3, stronger effect = lower value 0.976 | locus YCR088W, strain abp1, stronger effect = lower value 0.983 | locus YDL005C, strain med2, stronger effect = lower value 0.964 | locus YDL035C, strain GPR1, stronger effect = lower value 1 | locus YDL040C, strain nat1, stronger effect = lower value 0.975 | locus YDL074C, strain BRE1, stronger effect = lower value 0.999 | locus YDL101C, strain DUN1, stronger effect = lower value 1.01 | locus YDL134C, strain PPH21, stronger effect = lower value 0.999 | locus YDL185W, strain tfp1, stronger effect = lower value 1.02 | locus YDL192W, strain arf1, stronger effect = lower value 1.01 | locus YDR001C, strain nth1, stronger effect = lower value 0.973 | locus YDR069C, strain doa4, stronger effect = lower value 0.983 | locus YDR101C, strain arx1, stronger effect = lower value 1.01 | locus YDR137W, strain rgp1, stronger effect = lower value 0.935 | locus YDR159W, strain sac3, stronger effect = lower value 0.946 | locus YDR162C, strain NBP2, stronger effect = lower value 0.987 | locus YDR195W, strain ref2 0.942 | locus YDR297W, strain sur2, stronger effect = lower value 0.97 | locus YDR318W, strain mcm21, stronger effect = lower value 1.01 | locus YDR334W, strain swr1, stronger effect = lower value 0.976 | locus YDR335W, strain msn5, stronger effect = lower value 0.965 | locus YDR388W, stronger effect = lower value 1.01 | locus YDR392W, strain spt3, stronger effect = lower value 0.949 | locus YDR502C, strain sam2, stronger effect = lower value 1.03 | locus YEL003W, strain gim4, stronger effect = lower value 0.961 | locus YEL037C, strain rad23, stronger effect = lower value 0.976 | locus YEL061C, strain CIN8 (second series), stronger effect = lower value 0.965 | locus YEL061C, strain CIN8, stronger effect = lower value 0.992 | locus YER015W, strain faa2, stronger effect = lower value 0.989 | locus YER016W, strain bim1, stronger effect = lower value 0.975 | locus YER110C, stronger effect = lower value 1.01 | locus YER111C, strain swi4, stronger effect = lower value 0.964 | locus YER155C, strain BEM2 (second series), stronger effect = lower value 1.02 | locus YER155C, strain BEM2, stronger effect = lower value 1 | locus YER167W, strain BCK2, stronger effect = lower value 0.996 | locus YFR010W, strain ubp6, stronger effect = lower value 0.985 | locus YGL078C, strain dbp3, stronger effect = lower value 1.01 | locus YGL086W, strain mad1, stronger effect = lower value 1.03 | locus YGL167C, strain pmr1, stronger effect = lower value 0.972 | locus YGL173C, strain kem1, stronger effect = lower value 0.953 | locus YGL227W, strain vid30, stronger effect = lower value 0.955 | locus YGL240W, strain doc1, stronger effect = lower value 0.981 | locus YGL248W, strain PDE1, stronger effect = lower value 1.01 | locus YGL253W, strain hxk2, stronger effect = lower value 0.974 | locus YGR078C, strain PAC10, stronger effect = lower value 1 | locus YGR135W, strain pre9, stronger effect = lower value 1.02 | locus YGR252W, strain gcn5, stronger effect = lower value 1.01 | locus YHR013C, strain ard1, stronger effect = lower value 0.957 | locus YHR027C, strain rpn1, stronger effect = lower value 0.987 | locus YHR030C, strain SLT2, stronger effect = lower value 1 and 1.05 | locus YHR079C, strain IRE1 (second series), stronger effect = lower value 1.02 | locus YHR079C, strain IRE1, stronger effect = lower value 1.03 | locus YHR094C, strain hxt1, stronger effect = lower value 1.01 | locus YHR129C, strain ARP1, stronger effect = lower value 1 | locus YHR142W, strain chs7, stronger effect = lower value 0.956 | locus YHR200W, strain rpn10, stronger effect = lower value 1.01 | locus YIL066C, strain RNR3, stronger effect = lower value 1 | locus YIL073C, strain SPO22, stronger effect = lower value 1.06 | locus YIL125W, strain kgd1, stronger effect = lower value 1.01 | locus YIR030C, strain dcg1, stronger effect = lower value 1.02 | locus YJL092W, strain hpr5, stronger effect = lower value 0.975 | locus YJL095W, strain BCK1 (second series), stronger effect = lower value 0.955 | locus YJL095W, strain BCK1, stronger effect = lower value 0.992 and 1.03 | locus YJL115W, strain asf1, stronger effect = lower value 0.956 | locus YJL129C, strain trk1, stronger effect = lower value 0.974 | locus YJL134W, strain LCB3, stronger effect = lower value 1 | locus YJL154C, strain vps35, stronger effect = lower value 0.977 | locus YJL164C, strain tpk1, stronger effect = lower value 0.969 | locus YJL166W, strain qcr8, stronger effect = lower value 0.992 | locus YJL168C, strain set2, stronger effect = lower value 1.01 | locus YJL187C, strain SWE1 (second series), stronger effect = lower value 1.01 | locus YJR043C, strain POL32, stronger effect = lower value 0.994
